In assay [1] the target is Nuclear receptor subfamily 1 group I member 3 (Homo sapiens) (UniProt Q14994). As to the kind of experiment: qHTS assay to identify small molecule antagonists of the constitutive androstane receptor (CAR) signaling pathway (AID 1224838).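 Further: HepG2 cells stably expressing hCAR with CYP2B6 luciferase reporter stimulated by CITCO; nearly all actives have a fitted effect of over 40% in size.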 Further: potency means the concentration at half of the fitted maximal effect. The procedure, abridged: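 Read-out: ONE-Glo luciferase luminescence after 30 min at room temperature. HepG2-CYP2B6-hCAR double-stable cells, compounds in 15-point titration plus 50 nM CITCO final, 24 h at 37 C/5% CO2.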
Nuclear receptor subfamily 1 group I member 3 (Homo sapiens), sequence (Q14994 whole entry, looked up): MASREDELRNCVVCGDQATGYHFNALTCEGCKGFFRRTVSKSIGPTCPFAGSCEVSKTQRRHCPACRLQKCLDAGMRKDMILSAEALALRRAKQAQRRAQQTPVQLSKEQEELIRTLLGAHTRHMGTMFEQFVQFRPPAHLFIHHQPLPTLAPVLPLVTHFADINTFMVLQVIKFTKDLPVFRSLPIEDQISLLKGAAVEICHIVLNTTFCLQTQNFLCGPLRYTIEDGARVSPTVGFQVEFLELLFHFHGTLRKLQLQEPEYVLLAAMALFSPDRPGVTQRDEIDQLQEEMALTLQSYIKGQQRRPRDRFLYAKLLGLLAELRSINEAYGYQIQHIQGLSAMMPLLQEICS
In general terms: qHTS replaces the single test concentration by a dilution series.

Assay [2] has the same target. Briefly: qHTS assay to identify small molecule agonists of the constitutive androstane receptor (CAR) signaling pathway (AID 1224839). Further: nearly all actives have a fitted effect of over 15% in size. Further: potency means the concentration at half of the fitted maximal effect.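 On activation: HepG2 cells stably carrying human CAR and a CYP2B6 luciferase reporter.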 The gist of the method:
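HepG2 cells stably co-transfected with hCAR and a CYP2B6-2.2kb luciferase reporter; compounds at 15 concentrations with 0.75 uM PK11195 present. After 24 hr at 37 C, luciferase read by ONE-Glo luminescence.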

Assay [3] is described as follows: qHTS assay to identify small molecule antagonists of the estrogen related receptor signaling pathway with the pleiotropic PPARgamma coactivator (PGC) from Tox21 10K library (AID 1224841; call rule not given here; further: actives are mostly falling curves and most rising ones were filed inactive; nearly all actives have a fitted effect of over 50% in size; further: potency means the concentration at half of the fitted maximal effect). The gist of the method:
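Luminescence read-out (One-Glo luciferase reagent, 30 min at room temperature) from PGC/ERR cells exposed to DMSO-dissolved test compounds for 18 h at 37 C; cells, 2,000 per well, had been preincubated 6 h before compound transfer.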

Assay [4] in a line: qHTS assay to identify small molecule agonists of the estrogen related receptor signaling pathway with the pleiotropic PPARgamma coactivator (PGC) from Tox21 10K library (AID 1224842). Further: nearly all actives have a fitted effect of over 15% in size. Further: potency means the concentration at half of the fitted maximal effect. The procedure, abridged: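 Luminescence from One-Glo (30 min, room temperature) measured after PGC/ERR cells had 18 h at 37 C with pinned compound (23 nL in DMSO). Cells had been seeded at 2,000 per well and pre-incubated 6 h.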

A short description of assay [5]: qHTS assay to identify small molecule agonists of the hypoxia (HIF-1) signaling pathway - cell viability counter screen (AID 1224844; calls by dose curve; further: nearly all actives have a fitted effect of over 50% in size). The gist of the method:
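CellTiter-Glo luminescence read-out, 30 min RT, taken in the same wells as the beta-lactamase HRE reporter assay; HRE-bla ME-180 cells, 0.5% dialyzed FBS, 17 hr compound treatment at 37C, 5% CO2.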

Assay [6] is described as follows: qHTS assay to identify small molecule agonists of the hypoxia (HIF-1) signaling pathway (AID 1224846; active means well fitted activation curve with a large enough effect in the signal ratio in the repeat runs, not every such curve was filed as active; the % refers to the signal ratio). The gist of the method: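 Beta-lactamase FRET read-out (CCF4-AM substrate) from ME-180 cells carrying an HRE-driven bla reporter, after 17 hrs compound exposure at 37C/5% CO2. Cells were seeded at 2,000 per well in 0.5% dialyzed FBS medium and preincubated 5 hrs.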

A short description of assay [7]: qHTS assay to identify small molecule agonists of the estrogen related receptor (ERR) signaling pathway from Tox21 library (AID 1224849; calls by dose curve; further: nearly all actives have a fitted effect of over 15% in size). Conditions: ERR reporter cell line, ONE-Glo luciferase, 18 h; at 92.4 µM (top of the series). The procedure, abridged:
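Luminescence readout (ONE-Glo, 30 min RT) after 18 h compound exposure at 37 C of NTP-supplied ERR reporter cells; cells were plated 6 h before compound addition by pin tool.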

Assay [8] in a line: qHTS RealTime-Glo MT Cell Viability Assay in HepG2 cells - 24 hour (AID 1224867). Further: nearly all actives have a fitted effect of over 50% in size. The gist of the method: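 Real-time, nonlytic viability: 600 HepG2 cells/well mixed with NanoLuc enzyme plus prosubstrate; 5 h settle, compound (DMSO) added by pintool; luminescence monitored over 40 h at 37 C.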
Assay [9] in a line: qHTS RealTime-Glo MT Cell Viability Assay in HEK293 cells - 32 hour (AID 1224868). Further: top concentration of the series differs between compounds; nearly all actives have a fitted effect of over 50% in size. The gist of the method: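 Cells + reagent dispensed (600 cells/well, HEK293) → 5 h at 37 C/5% CO2 → 23 nL compound in DMSO pinned → 40 h at 37 C → luminescence read at 0, 8, 16, 24, 32, 40 h.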
A short description of assay [10]: qHTS RealTime-Glo MT Cell Viability Assay in HepG2 cells - 40 hour (AID 1224870). Further: nearly all actives have a fitted effect of over 50% in size. The gist of the method:
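Real-time viability: cells seeded at 600 per well together with NanoLuc and cell-permeant prosubstrate, compounds added after 5 h incubation. Luminescence tracked at 0, 8, 16, 24, 32 and 40 h of exposure.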

The target of assay [11] is Thyrotropin receptor (Homo sapiens) (UniProt P16473). Briefly: qHTS assay to identify small molecule agonists of the thyroid stimulating hormone receptor (TSHR) signaling pathway (AID 1224843; calls by dose curve; further: nearly all actives have a fitted effect of over 45% in size). The gist of the method:
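A cell-based cAMP HTRF format was run in TSHR-transfected HEK293 cells, 800 per well. Treatment: 30 min, room temperature. Detection: 1 h with labelled cAMP and anti-cAMP cryptate. Concentration-response over 15 points, three replicates.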

Assay [12] in a line: qHTS assay to identify small molecule agonists of H2AX - cell viability counter screen (AID 1224847; calls by dose curve;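 further: wild-type CHO-K1 cells; top concentration of the series differs between compounds; nearly all actives have a fitted effect of over 30% in size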). The gist of the method: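 CHO-K1 cells plated overnight at 37C, then exposed 3 h at 37C to compounds at 15 concentrations (0.76% DMSO final). Viability by CellTiter-Glo luminescence after 30 min at room temperature.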
Assay [13] in a line: qHTS assay to identify small molecule antagonists of the estrogen related receptor (ERR) signaling pathway from Tox21 library (AID 1224848). Further: nearly all actives have a fitted effect of over 50% in size. Further: potency means the concentration at half of the fitted maximal effect. The procedure, abridged:
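ERR cell line, 2,000 cells/well. 6 h settle, then compound (DMSO) added; 18 h at 37 C; ONE-Glo luminescence after 30 min RT.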

The nature of assay [14]: A CellTox Green Cytotoxicity Assay to monitor cytotoxicity in HEK293 cells - 40 hour (AID 1224871). Further: nearly all actives have a fitted effect of over 45% in size. The procedure, abridged: (§1)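 Read-out: fluorescence of a cell-impermeant cyanine dye staining DNA of dead cells, proportional to cytotoxicity. HEK293, 600 cells/well with reagent, compound (23 nL DMSO) added after 5 h; reads at 0, 8, 16, 24, 32, 40 h.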
Assay [15] is described as follows: qHTS assay to identify small molecule antagonists of the constitutive androstane receptor (CAR) signaling pathway - cell viability counter screen (AID 1224837). Further: nearly all actives have a fitted effect of over 45% in size. The procedure, abridged: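 Read-out: CellTiter-Fluor fluorescence after 23 hr at 37 C/5% CO2. Cells: HepG2 double-stable for hCAR and CYP2B6-2.2kb. Compounds tested at 15 concentrations in the presence of CITCO, final concentration 50 nM.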

Assay [16] in a line: A CellTox Green Cytotoxicity Assay to monitor cytotoxicity in HEK293 cells - 0 hour (AID 1224869). Further: nearly all actives have a fitted effect of over 50% in size. The gist of the method:
as §1

Assay [17] can be described thus: qHTS assay to identify small molecule agonists of the constitutive androstane receptor (CAR) signaling pathway - cell viability counter screen (AID 1224836). Further: nearly all actives have a fitted effect of over 45% in size. The procedure, abridged:
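HepG2 cells stably carrying hCAR and a CYP2B6-2.2kb reporter; 15-concentration compounds plus PK11195 (final 0.75 uM), 23 hr at 37 C/5% CO2. Viability read by CellTiter-Fluor fluorescence.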

The nature of assay [18]: qHTS assay to identify small molecule antagonists of the estrogen related receptor signaling pathway with the pleiotropic PPARgamma coactivator (PGC) from Tox21 10K library - cell viability counter screen (AID 1224840; active means well fitted cell-killing curve with a large enough effect in the repeat runs, not every such curve was filed as active; further: nearly all actives have a fitted effect of over 40% in size; further: potency means the concentration at half of the fitted maximal effect). The gist of the method: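 Fluorescence read-out of CellTiter-Fluor viability reagent, added after cells had been exposed to compound in DMSO for 17.5 h at 37 C; 30 min development at 37 C/5% CO2. Cells: PGC/ERR line, 2,000/well.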

A short description of assay [19]: qHTS assay to identify small molecule agonists of H2AX (AID 1224845; active means well fitted activation curve with a large enough effect in the signal ratio in the repeat runs, not every such curve was filed as active; the % refers to the signal ratio). The procedure, abridged:
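Phospho-H2AX Ser139 measured by HTRF (ex 320 nm; em 665 and 620 nm) after 24 hr antibody incubation. Compounds, 15 concentrations, 0.76% DMSO, were applied to CHO-K1 cells for 3hr at 37C before lysis.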

The structures appear in SMILES notation. A number with no mark means an inactive call. Results filed as inconclusive are left out. Active and inactive are the calls of the source. Unless noted, the call rests on the fitted dose curve; in most records, active means well fitted curve in the direction sought with a large enough effect in the repeat runs; inconclusive means weak or mixed curves; inactive means no such curve, though single readings can be large; an effect the other way counts as inactive or inconclusive.
On the % scale 0 is the no-effect control and ±100 the full control effect.

Thyrotropin receptor (Homo sapiens), sequence (P16473 whole entry, looked up): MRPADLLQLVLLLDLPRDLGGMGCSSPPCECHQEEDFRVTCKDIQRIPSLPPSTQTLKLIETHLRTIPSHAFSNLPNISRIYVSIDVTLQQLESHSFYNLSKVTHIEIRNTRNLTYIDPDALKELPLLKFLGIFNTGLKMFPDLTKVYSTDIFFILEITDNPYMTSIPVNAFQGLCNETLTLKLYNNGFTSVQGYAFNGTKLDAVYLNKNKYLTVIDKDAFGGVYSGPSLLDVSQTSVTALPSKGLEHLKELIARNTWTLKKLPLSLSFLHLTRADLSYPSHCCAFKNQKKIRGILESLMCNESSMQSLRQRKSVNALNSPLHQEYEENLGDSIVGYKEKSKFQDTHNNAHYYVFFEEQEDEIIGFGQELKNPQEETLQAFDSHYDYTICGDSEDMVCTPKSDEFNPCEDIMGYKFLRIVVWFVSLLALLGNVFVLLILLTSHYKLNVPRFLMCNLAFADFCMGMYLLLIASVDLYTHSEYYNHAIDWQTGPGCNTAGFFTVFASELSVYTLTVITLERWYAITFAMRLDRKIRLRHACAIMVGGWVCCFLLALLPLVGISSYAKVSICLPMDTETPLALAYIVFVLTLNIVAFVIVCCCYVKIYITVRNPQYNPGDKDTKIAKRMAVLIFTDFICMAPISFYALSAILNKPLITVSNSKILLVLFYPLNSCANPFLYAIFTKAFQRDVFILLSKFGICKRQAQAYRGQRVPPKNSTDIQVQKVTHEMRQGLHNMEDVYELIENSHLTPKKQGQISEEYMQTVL

Turning to `Nc1ccc(NCCO)c([N+](=O)[O-])c1`, the Potency result in [1], in assay [2], in assay [3], in assay [4], in assay [5] and in [6] was “inactive” in each case. Moreover, the Potency result in assay [8], in assay [9] and in [10] was “inactive” throughout. Moreover, the activity change, positive = activation in [7] was -17.2%.
In the case of `O=C(O)c1cc(N=Nc2ccc([N+](=O)[O-])cc2)ccc1O`, the Potency entry in [1], in assay [3], in assay [11], in [5], in assay [12] and in assay [13] was “inactive” each time. Further, the Potency entry in assay [8], in [9], in assay [10] and in assay [14] was “inactive” throughout. Besides, the Potency in assay [2] is 0.673 µM (active); in [4], 9.51 µM (active). For the same compound, the activity change, positive = activation in assay [7] is 93.2% (active).
Turning to `COc1cc2nc(N3CCN(C(=O)c4ccco4)CC3)nc(N)c2cc1OC`, the activity change, negative = cytotoxicity in assay [15] was -2.45% [at 19 µM]; in [12], -2.17% [at 31.6 µM]; in assay [8] it was -23% [at 15.8 µM]. The activation is 0.371% [at 19 µM] in assay [2] and -0.792% [at 19 µM] in assay [11]. The activity change, negative = cytotoxic in [9] was -17.7% [at 15.8 µM]. Further, the cytotoxicity in assay [16] was 2.18% [at 15.8 µM].
`Cc1ccc(O)c(O)c1`: the Potency result in assay [17], in assay [15], in assay [3], in [13], in assay [8] and in [16] was “inactive” each time. Further, in assay [10], the Potency result is “inactive”. For the same compound, the Potency in [2] is 47.2 µM (active); in assay [4] it was 13.3 µM (active).
Take `OC1CCC(C2CCCCC2)CC1` (configuration not stated): the Potency result in assay [17], in assay [15], in assay [18], in assay [3], in assay [4] and in [5] was “inactive” each time. The Potency result in assay [19], in [9], in assay [16], in assay [10] and in assay [14] was “inactive” throughout. Also, the activity change, positive = activation in assay [7] was -1.53%.
Regarding `CC(C)(C)C1CCC(=O)CC1`, the Potency result in assay [17], in [15], in [18], in assay [3], in assay [4] and in assay [11] was “inactive” throughout. The Potency result in [5], in assay [19], in [6], in [12], in assay [13] and in [8] was “inactive” throughout. For the same compound, the Potency result in [9], in assay [16] and in assay [10] was “inactive” in each case. Moreover, the activity change, positive = activation in [7] is -0.544%.
Turning to `C=Cc1ccccc1C=C`, the Potency entry in assay [17], in [18], in assay [11], in [5], in assay [19] and in [12] was “inactive” each time. Further, the Potency entry in assay [8], in assay [9], in assay [16], in assay [10] and in assay [14] was “inactive” in each case.
Take `CCN(CC)c1ccc2c(-c3ccc(S(=O)(=O)O)cc3S(=O)(=O)[O-])c3ccc(=[N+](CC)CC)cc-3oc2c1`: the Potency result in assay [2], in assay [4], in assay [5], in assay [6], in [8] and in [9] was “inactive” in each case. Further, the Potency result in [16] and in [10] was “inactive” throughout. In addition, the results for the Potency in assay [18], in [3] and in assay [13] were 28.2 µM (active), 28.2 µM (active) and 35.5 µM (active), respectively. Besides, the activity change, positive = activation in assay [7] is -38.9%.
For `COC(=O)c1ccccc1OC`, the Potency result in [17], in assay [18], in [3], in assay [4], in [11] and in assay [5] was “inactive” in each case. For the same compound, the Potency entry in assay [19], in assay [6], in assay [13], in assay [8], in assay [9] and in assay [10] was “inactive” in each case. The Potency entry in assay [14] was “inactive”. Moreover, the activity change, positive = activation in [7] is 0.916%.
For `CCC(C)[O-].CCC(C)[O-].CCOC(=O)/C=C(/C)[O-].[Al+3]`, the Potency result in assay [17], in assay [15], in assay [18], in assay [11], in assay [5] and in assay [19] was “inactive” in each case. For the same compound, the Potency result in assay [12], in [8], in assay [9], in assay [16], in [10] and in assay [14] was “inactive” each time.
As to `c1ccc(SSc2ccccc2)cc1`, the Potency entry in [15], in [2], in assay [18], in assay [5], in assay [6] and in assay [8] was “inactive” each time. Further, the Potency entry in [9], in [10] and in assay [14] was “inactive” in each case. Moreover, the Potency in assay [1] was 43.6 µM (active).
Turning to `C/C=C/C=C/COC(=O)C(C)C`, the Potency result in [1], in [2], in [18] and in [6] was “inactive” throughout.
`CC(=O)CC(=O)Nc1ccc(S(=O)(=O)O)cc1`: the Potency entry in [17], in [15], in assay [18], in assay [11], in assay [5] and in assay [19] was “inactive” in each case. For the same compound, the Potency entry in assay [6], in [8], in assay [9], in [16], in assay [10] and in assay [14] was “inactive” in each case.

(Values after PubChem BioAssay (Tox21).)
